Rab9 prom act: qHTS Assay for Rab9 Promoter Activators | Huh7 Rab9 promoter-luciferase reporter, luminescence, 24 h | Potency, µM (titrated, usually from 9.22 µM), usual class: activators | 320,000 compounds, 2.8% hits | AID 485297, 2010; note: nearly all actives have a fitted effect of over 60% in size
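Quantitative HTS format; Huh7 Rab9-luciferase reporter cells (1500/well) receive compound 2 h post-plating, incubate 24 h at 37 °C, then get luciferase reagent for 10 min before luminescence reading.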
KinaseGlo FLuc: Counterscreen for Luciferase (Kinase-Glo TM) Inhibition | Luciferin 4-monooxygenase (Photuris pensylvanica), Q27757 | Kinase-Glo luciferase, ATP luminescence, 8 min | Potency, µM (doses to about 38.3 µM), most hits filed as inhibitors | 200,000 compounds, 0.28% hits | AID 1379, 2008; note: nearly all actives have a fitted effect of over 60% in size
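Light output from Kinase-Glo luciferase with luciferin and 10 uM ATP in 50 mM imidazole pH 7.2, KCl, MgCl2, Tween 20, BSA; compound pin-delivered, 8-min ambient incubation, then luminescence read.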
ELG1 genotoxic: qHTS screen for small molecules that induce genotoxicity in human embryonic kidney (HEK293T) cells expressing luciferase-tagged ELG1; Potency, µM (top dose mostly 46 µM), usual class: activators; HEK293T ELG1-luciferase reporter, luminescence, 16 h; 330,000 compounds, 1.3% hits; AID 504466, 2011; note: nearly all actives have a fitted effect of over 60% in size
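Genotoxic stress is detected as increased luminescence from luciferase-tagged ELG1 in HEK293T cells, measured with ONE-Glo after a 16 hr treatment at 37 °C.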
FLuc counter: qHTS profiling assay for firefly luciferase inhibitor/activator using purifed enzyme and Km concentrations of substrates (counterscreen for miR-21 project); Luciferin 4-monooxygenase (Photinus pyralis), P08659; purified FLuc, Km substrates, luminescence inhibition; Potency, µM (titrated, usually from 57.5 µM), hits mostly inhibitors; 360,000 compounds, 6.9% hits; note: nearly all actives have a fitted effect of over 55% in size
Target sequence (P08659 whole entry, looked up): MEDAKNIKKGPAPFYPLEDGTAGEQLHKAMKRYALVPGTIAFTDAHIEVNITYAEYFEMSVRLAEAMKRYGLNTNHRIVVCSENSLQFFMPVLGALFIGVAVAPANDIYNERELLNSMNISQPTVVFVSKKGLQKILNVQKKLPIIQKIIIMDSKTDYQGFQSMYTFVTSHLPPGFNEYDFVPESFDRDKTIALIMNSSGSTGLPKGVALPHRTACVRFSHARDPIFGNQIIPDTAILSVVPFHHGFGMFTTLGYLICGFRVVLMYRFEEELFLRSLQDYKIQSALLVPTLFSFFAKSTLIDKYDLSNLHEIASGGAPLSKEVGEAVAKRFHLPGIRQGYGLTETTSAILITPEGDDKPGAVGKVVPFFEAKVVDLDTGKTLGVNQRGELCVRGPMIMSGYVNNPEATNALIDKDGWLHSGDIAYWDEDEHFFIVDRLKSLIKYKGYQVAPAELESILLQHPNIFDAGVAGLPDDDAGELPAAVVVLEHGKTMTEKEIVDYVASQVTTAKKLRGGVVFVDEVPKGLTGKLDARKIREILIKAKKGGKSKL
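Purified P. pyralis luciferase (10nM final) with 10uM D-luciferin and 10uM ATP (Km levels) in 50mM Tris acetate pH 7.5, 10mM Mg acetate, 0.01% Tween-20, 0.05% BSA; qHTS 6-point titration, ~60 µM downward; luminescence read.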
NPC1 prom act: qHTS Assay for NPC1 Promoter Activators; Huh7 NPC1 promoter luciferase reporter, 24 h; Potency, µM (highest dose often 9.22 µM), usual class: activators; 320,000 compounds, 2.4% hits; AID 485313, 2010; note: nearly all actives have a fitted effect of over 60% in size
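Readout is luciferase luminescence, reflecting NPC1 promoter activation in stably transfected Huh7 cells after 24 h compound exposure at 37 °C in reduced-serum medium with 10% FBS.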
SMN2 splice enh: qHTS Assay for Enhancers of SMN2 Splice Variant Expression | HEK293 SMN2-luciferase splicing reporter, luminescence, 30-36 h | AID 1458, 2008 | 210,000 compounds, 2.8% hits | Potency, µM (titrated, usually from 46.1 µM), hits mostly activators; note: nearly all actives have a fitted effect of over 55% in size
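HEK293 cells carry an SMN2 minigene-luciferase reporter in which exon 7 inclusion puts luciferase in frame. Cells were seeded at 2000 cells/well, attached for 10-12 hours, then exposed to compounds for 30-36 hours at 37C before ONE-Glo luminescence.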
Hits are given with their value; i = inactive; ? = inconclusive; nt = no result given; [ ] = dose if it differs, or a comment. Sampled rows, rich in hits. Any-hit rate of the full collection: about 7.4%. Calls come from the whole dose curve; as a rule, active = well fitted curve in the direction sought with a large enough effect; inconclusive = small, poorly fitted or top-dose-only effect, or another doubt; inactive = no such curve, though single readings can be large; an effect the other way counts as inactive or inconclusive.

SMILES | Rab9 prom act | KinaseGlo FLuc | ELG1 genotoxic | FLuc counter | NPC1 prom act | SMN2 splice enh
C=C1C=C(C(F)F)n2ncc(C(=O)NCCc3ccccc3Cl)c2N1 | nt | nt | nt | i | nt | nt
Cc1ccc(NC(=O)CN2C(=O)c3ccccc3Sc3ncccc32)c(C)c1 | nt | nt | nt | i | nt | nt
CC#CCOC(=O)c1c(C)nc2sc3c(c2c1N)CCC(O)C3 (stereo not given) | i | i | 16µM | ? | i | i
CCOC(=O)C1CCN(C(=O)CSc2n[nH]c(-c3ccccc3Cl)n2)CC1 | nt | nt | nt | i | nt | nt
Clc1ccc(-n2ncc3c(NC4CCCC4)ncnc32)cc1 | nt | nt | nt | 0.85µM | nt | nt
COc1cccc(CNC(=O)CN2C(=O)CSc3ccc(S(=O)(=O)N(C)C)cc32)c1 | nt | nt | nt | i | nt | nt
C=CCn1c2ccccc2c(=O)c2cc(C#CC[C@@H](C)O)ccc21 | ? | nt | ? | 2.13µM | 3.16µM | nt
COc1ccc(C2CC(c3cccc(F)c3)=NN2c2ccc(S(N)(=O)=O)cc2)cc1 (stereo not given) | nt | nt | i | nt | nt | nt
O=C(NCc1cccnc1)c1ccc(-c2ccc(Cl)cc2)o1 | i | i | i | ? | i | nt
Cc1nc(SC(C)C(=O)NCC2CCCO2)c2cc(-c3ccccc3)sc2n1 (stereo not given) | i | nt | i | 12µM | i | nt
COc1ccc(C(=O)Oc2cccnc2)cc1 | i | i | i | i | i | i
C/C(=N\OC(=O)c1ccc(Cl)cc1)c1sc(-c2ccccc2)nc1C | 4µM | i | ? | i | 4µM | ?
Cn1cc(C(=O)O)c(=O)c2cc(S(=O)(=O)N3CCCCC3)ccc21 | nt | nt | nt | i | nt | nt
CN(C)c1ccc(-c2ccc3ncnc(NCc4ccccc4)c3c2)cc1 | nt | i | nt | nt | nt | i
COc1cc(-c2noc(-c3ccccc3C(=O)NCc3ccco3)n2)cc(OC)c1OC | i | i | i | i | i | i
O=C(c1ccc([N+](=O)[O-])cc1)N1c2ncnn2C2(CCCCC2)[C@@H]2CCCC[C@@H]21 | nt | nt | nt | i | nt | nt
COCCNC(=O)/C(C#N)=C/c1ccc(N2CCOCC2)o1 | i | i | i | i | i | i
COc1ccc(C(=O)Nc2nnc(SCC(=O)NCC3CCCO3)s2)cc1OC (stereo not given) | i | nt | i | 12µM | i | nt
O=C(Cn1c(=O)n(-c2ccc(Cl)cc2)c(=O)c2oc3ccccc3c21)Nc1ccccc1 | nt | nt | nt | i | nt | nt
CC(C)(C)c1ccc(C(=O)Nc2ccccc2C(=O)NCCN2CCOCC2)cc1 | i | nt | i | 5.36µM | i | nt
O=C(CSc1nc2c([nH]c3ccccc32)c(=O)n1-c1ccccc1)Nc1ccc2c(c1)OCO2 | nt | nt | nt | i | nt | nt
O=Cc1c(-c2ccc(F)cc2)nc2ccccn12 | i | i | i | i | i | i
CCC(=O)N1CCc2cc(Br)cc(S(=O)(=O)CCC(=O)N3CCN(c4ccccc4F)CC3)c21 | nt | nt | nt | i | nt | i
CCN1CCc2c(sc(NC(=O)c3ccc4ccccc4c3)c2C(N)=O)C1 | i | nt | i | 2.39µM | i | nt
Cc1ccccc1C(=O)Nc1cccc(OCc2cc(=O)n3c4c(sc3n2)CCCC4)c1 | nt | nt | nt | ? | nt | i
SMILES | Rab9 prom act | KinaseGlo FLuc | ELG1 genotoxic | FLuc counter | NPC1 prom act | SMN2 splice enh
O=C(CSc1nc(-c2ccccc2)nc2c1Cc1ccccc1O2)N1CCCCC1 | nt | nt | nt | i | nt | i
O=C(CN1CCc2ccccc21)Nc1ccc2c(c1)OCCCO2 | ? | nt | ? | 12µM | ? | nt
CC1C/C(=C\c2cccnc2)C(=O)/C(=C/c2cccnc2)C1 (stereo not given) | i | i | i | i | i | i[1.84 µM]
COc1cccc(C(=O)N/N=c2\sc3ccccc3n2C)c1 | i | i | i | ? | i | i
Cc1ccc(Nc2ncnc3c2nc2n3CCCC2)c(Br)c1 | nt | nt | nt | 3.8µM | nt | nt
Cc1cs/c(=N\N=C\c2ccccc2)n1Cc1ccco1 | i | i | i | 21µM | i | i
CC(C)c1ccc(-n2cnn(-c3ncccc3[N+](=O)[O-])c2=O)cc1 | 0.89µM | i | 2.3µM | 3µM | 1.1µM | 7.9µM

Compound activity: PubChem, National Center for Advancing Translational Sciences (NCATS)
